These results are taken from PubChem BioAssay.

The structures appear in SMILES notation. Activity calls are given as the source filed them. Unless noted, how the calls were made is not given here.

Test [1] can be described thus: compound effects on lung adenocarcinoma cell viability – A549, calcein-AM fluorescence, 48 h, basal, profiling panel (AID 1162). Further: test concentration not given here. The settings on record: higher = more signal.
Test [2] is described as follows: compound effects on differentiated 3T3-L1 adipocyte viability – cell-based, 3T3-L1 adipocytes, calcein-AM fluorescence, 48 h, basal, profiling panel (AID 1163). Further: test concentration not given here. Conditions: 3T3-L1 adipocytes viability, higher = more signal.
The nature of test [3]: compound effects on hepatocellular carcinoma cell viability – HepG2, calcein-AM fluorescence, 48 h, basal, profiling panel (AID 1164). Further: test concentration not given here. Conditions: higher = more signal.
The nature of test [4]: compound effects on multiple myeloma cell viability – MM1S, calcein-AM fluorescence, 48 h, basal, profiling panel (AID 1165).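 Further: viability of MM1S multiple myeloma cells under basal unstimulated conditions; test concentration not given here.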 The settings on record: higher = more signal.
Test [5] can be described thus: calcein-AM signal in unstimulated myeloma cells – cell-based, calcein-AM fluorescence, 48 h, PK04 Diversity Set, profiling panel (AID 1166).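 Further: cells grown under basal conditions without added stimulus; test concentration not given here.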 The settings on record: RPMI8226 myeloma viability, higher = more signal.
Test [6] is described as follows: JC-1 mitochondrial signal, unstimulated HepG2 cells – cell-based, JC-1 fluorescence, 24 h, 100 nL compound, profiling panel (AID 1167). Further: test concentration not given here. Conditions: HepG2 mitochondrial potential, higher = more signal.
Test [7] in a line: JC-1 mitochondrial signal, unstimulated adipocytes – cell-based, JC-1 fluorescence, 3T3-L1 adipocytes, 24 h, 100 nL compound, profiling panel (AID 1168). Further: test concentration not given here. The settings on record: JC-1 mitochondrial fluorescence, higher = more signal, called active from +8 up or from −8 down.
Test [8] in a line: JC-1 mitochondrial signal, unstimulated myeloma cells – cell-based, JC-1 fluorescence, RPMI8226, 24 h, 100 nL compound, profiling panel (AID 1169). Further: test concentration not given here. The settings on record: JC-1 mitochondrial potential fluorescence, higher = more signal.
A short description of test [9]: JC-1 mitochondrial signal, unstimulated MM1S myeloma – cell-based, JC-1 fluorescence, 24 h, 100 nL compound, profiling panel (AID 1170). Further: test concentration not given here. Conditions: MM1S mitochondrial potential, higher = more signal.
Test [10] is described as follows: resazurin metabolic signal in A549 cells – cell-based, resazurin fluorescence, 24 h, PK04 Diversity Set, profiling panel (AID 1171). Further: test concentration not given here. Conditions: A549 viability, higher = more signal, called active from +8 up or from −8 down. (The colour change of resazurin is a common sign of viable cells or microbes.)
Test [11] is described as follows: resazurin metabolic signal in HepG2 cells – cell-based, resazurin fluorescence, 24 h, PK04 Diversity Set, profiling panel (AID 1172). Further: test concentration not given here. Conditions: HepG2 viability, higher = more signal.
Test [12] is described as follows: budding yeast growth changes without added modifier – OD600, strain BY4716, 24 h, basal condition, primary screen (AID 1173). Conditions: S. cerevisiae BY4716 growth, OD600, 24 h; higher = more signal, called active from +8 up or from −8 down.
Test [13] in a line: viability profiling in MM1S myeloma cells – cell-based, resazurin fluorescence, basal, 24 h, PK04 Diversity Set, profiling panel (AID 1174). Further: test concentration not given here. The settings on record: higher = more signal, called active from +8 up or from −8 down.
The target of test [14] is Dihydroorotate dehydrogenase (quinone), mitochondrial (Plasmodium falciparum (isolate 3D7)) (UniProt Q08210). The test is described as follows: inhibition of P. falciparum DHODH – biochemical, C-terminal His tag, absorbance 600 nm, primary screen (AID 1175).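 Further: recombinant parasite enzyme with a five histidine tag at its C terminus; test concentration not given here.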 Conditions: PfDHODH enzyme, DCIP absorbance 600 nm; higher = more signal, called active from +8 up or from −8 down.

Test [15] can be described thus: inhibition of PAO1 biofilm formation – strain PAO1, LB-PBS medium, absorbance 600 nm, primary screen (AID 1176). Further: test concentration not given here. Conditions: P. aeruginosa PAO1 growth/biofilm, A600, 12 h; higher = more signal.
Test [16] in a line: growth modulation of vineyard yeast isolate – strain RM11-1a, OD600, basal, 24 h, primary screen (AID 1177).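 Further: cultures grown under basal conditions with no added stressor; test concentration not given here.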 Conditions: S. cerevisiae RM11-1a growth, OD600, 24 h; higher = more signal, called active from +8 up or from −8 down.
A short description of test [17]: growth of efflux-deficient E. coli DRC39 – strain DRC39, OD650, 24 h, E. coli filamentation inducers, primary screen (AID 1178).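 Further: growth measured as culture turbidity by optical density at 650 nm; test concentration not given here.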 The settings on record: E. coli DRC39 acrAB, higher = more signal, called active from +8 up or from −8 down.
Test [18] is described as follows: growth of efflux-deficient E. coli DRC39 – strain DRC39, OD650, 48 h, E. coli filamentation inducers, primary screen (AID 1179).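 Further: screen aims at cell division blockers that make cells filament.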 Conditions: E. coli DRC39 delta-acrAB growth, higher = more signal, called active from +8 up or from −8 down.
A short description of test [19]: viability profiling in RPMI8226 myeloma cells – cell-based, resazurin fluorescence, basal, 24 h, PK04 Diversity Set, profiling panel (AID 1180).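 Further: RPMI8826 multiple myeloma cell line at 5000 cells per well; test concentration not given here.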 Conditions: higher = more signal.
Test [20] has as its target E3 ubiquitin-protein ligase XIAP (Homo sapiens) (UniProt P98170). The test is described as follows: small molecules binding XIAP protein – biophysical, small-molecule microarray, fluorescence 635 nm, primary screen (AID 1181).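 Further: score merges 667 nm emission and signal to noise over triplicate slides.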 The settings on record: higher = more signal.

E3 ubiquitin-protein ligase XIAP (Homo sapiens), sequence (P98170 whole entry, looked up): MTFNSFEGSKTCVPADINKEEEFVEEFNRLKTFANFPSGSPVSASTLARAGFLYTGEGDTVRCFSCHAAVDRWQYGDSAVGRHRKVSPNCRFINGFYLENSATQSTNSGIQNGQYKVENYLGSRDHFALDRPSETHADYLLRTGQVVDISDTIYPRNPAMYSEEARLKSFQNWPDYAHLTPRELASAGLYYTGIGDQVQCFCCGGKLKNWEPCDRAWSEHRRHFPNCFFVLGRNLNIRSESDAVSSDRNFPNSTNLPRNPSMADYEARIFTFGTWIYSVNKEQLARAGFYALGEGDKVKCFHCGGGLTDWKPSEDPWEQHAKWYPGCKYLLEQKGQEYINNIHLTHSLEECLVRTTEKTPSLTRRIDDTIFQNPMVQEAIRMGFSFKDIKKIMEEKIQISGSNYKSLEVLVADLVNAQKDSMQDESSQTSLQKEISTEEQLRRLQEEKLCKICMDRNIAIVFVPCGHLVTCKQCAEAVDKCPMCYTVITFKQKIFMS
Dihydroorotate dehydrogenase (quinone), mitochondrial (Plasmodium falciparum (isolate 3D7)), sequence (Q08210 whole entry, looked up): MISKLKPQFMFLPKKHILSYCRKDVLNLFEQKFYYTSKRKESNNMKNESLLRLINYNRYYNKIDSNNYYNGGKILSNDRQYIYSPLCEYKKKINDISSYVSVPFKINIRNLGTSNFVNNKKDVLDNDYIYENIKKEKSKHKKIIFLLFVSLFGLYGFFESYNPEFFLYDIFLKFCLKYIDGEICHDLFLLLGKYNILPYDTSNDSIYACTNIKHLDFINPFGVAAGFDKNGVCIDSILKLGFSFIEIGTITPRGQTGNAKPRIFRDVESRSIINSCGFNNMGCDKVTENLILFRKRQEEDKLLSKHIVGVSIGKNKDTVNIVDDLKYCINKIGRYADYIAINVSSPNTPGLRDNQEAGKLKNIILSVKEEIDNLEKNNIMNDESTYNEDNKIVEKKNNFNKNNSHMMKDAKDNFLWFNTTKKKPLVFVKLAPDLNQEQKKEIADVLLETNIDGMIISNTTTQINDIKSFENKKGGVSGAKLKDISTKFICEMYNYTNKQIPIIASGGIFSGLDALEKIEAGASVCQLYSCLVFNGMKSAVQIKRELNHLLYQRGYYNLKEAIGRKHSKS

For the compound `CC(C)C(=C=CC[C@@H](O)c1ccc(OCCO)cc1)C[C@@H](O)COCc1ccccc1`, the z-score was 2.2 in test [1]; 1.46 in test [2]; 1.2 in test [3]; -0.619 in [4]; 0.471 in test [5]; 1.52 in test [6]. The z-score in test [7] is 0.404 (inactive); in test [8], -0.147; in [9], -1.11; in test [10], 0.343 (inactive); in [11] it was 0.932; in [12] it was -2.26 (inactive). The z-score in test [13] is 0.189 (inactive); in [15], 0.919 (inactive); in test [16] it was -2 (inactive); in test [17], 1.38 (inactive); in test [18], 1.29 (inactive); in [19], 1.55. Besides, the figures for the composite z-score in test [14] and in [20] were -2.2 (inactive) and 0.108, respectively.

On to `O=C1O[C@@H](c2ccccc2)[C@@H](c2ccccc2)N2[C@@H](c3ccccc3OCCO)[C@]3(C(=O)Nc4ccccc43)[C@@H](C(=O)Nc3nc4ccccc4s3)[C@H]12`, for which the z-score in [1] is -2.12; in test [2], 1.18; in [3] it was -1.98; in test [4], -3.17; in test [5] it was -4.44; in test [6], -2.85. Moreover, the z-score is 3.87 (inactive) in [7]; -1.3 in [8]; -1.54 in [9]; -1.52 (inactive) in test [10]; -0.699 in test [11]; 0.583 (inactive) in test [12]. Also, the z-score in [13] was -2.95 (inactive); in test [15] it was 1.36 (inactive); in test [16], 1.11 (inactive); in test [17] it was -0.986 (inactive); in [18], -1.25 (inactive); in test [19], -5.15. The results for the composite z-score in test [14] and in [20] were 0.905 (inactive) and 0.0975, respectively.

In the case of `C=C(COC)/C(=C/C[C@@H](OC(=O)c1ccncc1)c1ccc(CO)o1)c1cc(C(=O)OC)ccc1OC`, the z-score was 0.27 in test [1]; -0.766 in [2]; 0.466 in test [3]; -0.761 in [4]; -0.27 in test [5]; 0.232 in [6]. The z-score was -0.478 (inactive) in [7]; -0.277 in test [8]; -1.28 in [9]; 0.386 (inactive) in [10]; 0.755 in test [11]; -0.439 (inactive) in test [12]. Further, the z-score in [13] is 0.0477 (inactive); in test [15], 1.03 (inactive); in test [16], 0.0707 (inactive); in test [17] it was 1.19 (inactive); in test [18], 1.03 (inactive); in [19], 0.515. The composite z-score is -2.14 (inactive) in [14] and 1.7 in test [20].

With `CN1C(=O)C2C=CC(C(O)C3CC=CCC3)N(N(c3ccccc3)c3ccccc3)C2C1=O` (stereo not given), the z-score was -0.0631 in test [1]; -1.9 in test [2]; 0.125 in test [3]; 0.535 in test [4]; -0.785 in test [5]; -0.77 in test [6]. The z-score in test [7] was -0.339 (inactive); in test [8], -0.23; in test [9], -0.711; in [10] it was -0.501 (inactive); in [11] it was 0.129; in [12] it was 1.16 (inactive). Besides, the z-score in test [13] was -1.17 (inactive); in test [15] it was 0.599 (inactive); in test [16], 0.595 (inactive); in test [17], -0.486 (inactive); in test [18], 0.364 (inactive); in test [19] it was -1.06. For the same compound, the composite z-score in [14] was -0.0647 (inactive); in [20] it was -0.269.

Regarding `C=CCOC(=O)[C@H]1[C@@H]2C(=O)O[C@@H](c3ccccc3)[C@@H](c3ccccc3)N2[C@@H](c2ccc(OCCOC(=O)[C@H]3C[C@H]4C(=O)N[C@@H](CCCCN(C)C)C(=O)N4[C@H]3c3ccc(O)cc3)cc2)[C@]12C(=O)Nc1ccc(I)cc12`, the z-score in test [1] is -0.041; in test [2], -0.032; in [3], -0.959; in test [4], -0.203; in [5], 0.427; in test [6] it was 0.75. Also, the z-score in [7] is -0.623 (inactive); in [8] it was 0.742; in test [9] it was 0.192; in [10], -0.708 (inactive); in test [11], 0.0141; in test [12], -0.526 (inactive). Further, the z-score in test [13] was -0.934 (inactive); in [15] it was 0.739 (inactive); in test [16], -0.0228 (inactive); in [17], -0.624 (inactive); in test [18] it was -1.24 (inactive); in test [19] it was -0.973. In addition, the composite z-score in test [14] was 0.341 (inactive); in test [20], -0.0819.

With `NC(=O)[C@@H]1[C@H]2C(=O)O[C@H](c3ccccc3)[C@H](c3ccccc3)N2[C@H](c2ccc(O)cc2)[C@@]12C(=O)Nc1ccccc12`, the z-score was -0.343 in test [1]; 0.956 in test [2]; -0.19 in [3]; -0.647 in test [4]; -0.07 in test [5]; -0.376 in [6]. Moreover, the z-score in test [7] was -0.0789 (inactive); in [8], -0.902; in test [9], -0.079; in test [10], -0.0543 (inactive); in test [11], 0.363; in test [12], -1.39 (inactive). The z-score was 0.307 (inactive) in test [13]; 0.449 (inactive) in test [15]; -0.665 (inactive) in [16]; 0.385 (inactive) in [17]; -0.766 (inactive) in [18]; -0.224 in test [19]. In addition, the figures for the composite z-score in test [14] and in test [20] were -0.565 (inactive) and 0.0073, respectively.

Consider `COCCOC(=O)N1C(=O)[C@@]2(c3cc(C#CCC(C(=O)OC)C(=O)OC)ccc31)[C@H](c1ccccc1OCCO)N1[C@H](c3ccccc3)[C@H](c3ccccc3)OC(=O)[C@H]1[C@@H]2C(=O)NC[C@H](O)c1ccccc1`, for which the z-score in test [1] was -0.0256; in test [2], 0.821; in test [3] it was 0.015; in [4] it was -3.44; in [5], -3.9; in [6], -0.187. The z-score is 2.16 (inactive) in test [7]; -0.776 in test [8]; -1.81 in test [9]; -0.55 (inactive) in test [10]; -0.326 in test [11]; 1.67 (inactive) in [12]. In addition, the z-score in [13] was -2.44 (inactive); in test [15], 2.23 (inactive); in test [16] it was 2.84 (inactive); in test [17], 0.675 (inactive); in test [18] it was 0.382 (inactive); in [19] it was -3.62. Further, the values for the composite z-score in [14] and in [20] were -0.398 (inactive) and 0.177, respectively.

`CN(C)CCCCCCNC(=O)[C@H]1C[C@H]2C(=O)N3CCC[C@H]3C(=O)N2[C@H]1c1ccc(O)cc1`: the z-score in test [1] is -0.79; in test [2] it was 0.627; in [3] it was -0.952; in test [4] it was -0.567; in test [5] it was -0.554; in test [6], 0.661. The z-score is 0.597 (inactive) in test [7]; 0.262 in test [8]; 0.538 in test [9]; -0.636 (inactive) in [10]; -0.564 in test [11]; -0.444 (inactive) in [12]. Moreover, the z-score is 0.472 (inactive) in test [13]; 1.44 (inactive) in test [15]; -0.327 (inactive) in [16]; 0.113 (inactive) in [17]; -0.523 (inactive) in test [18]; -0.0213 in test [19]. The composite z-score was -1.76 (inactive) in test [14] and 0.23 in test [20].
